Data taken from PubChem BioAssay (NCATS).
Inconclusive results are not listed. The source made the active and inactive calls. Unless noted, calls come from the whole dose curve; as a rule, active = well fitted curve in the direction sought with a large enough effect; inconclusive = small, poorly fitted or top-dose-only effect, or another doubt; inactive = no such curve, though single readings can be large; an effect the other way counts as inactive or inconclusive.

How the values were obtained:
[1] = molecular target: Luciferin 4-monooxygenase (Photinus pyralis) (UniProt P08659); assay: Biochemical firefly luciferase enzyme assay for NPC (AID 624030);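 note: purified P. pyralis luciferase at 10 nM with luciferin and ATP substrate; nearly all actives have a fitted effect of over 70% in size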
Sequence of Luciferin 4-monooxygenase (Photinus pyralis) (P08659 whole entry, looked up): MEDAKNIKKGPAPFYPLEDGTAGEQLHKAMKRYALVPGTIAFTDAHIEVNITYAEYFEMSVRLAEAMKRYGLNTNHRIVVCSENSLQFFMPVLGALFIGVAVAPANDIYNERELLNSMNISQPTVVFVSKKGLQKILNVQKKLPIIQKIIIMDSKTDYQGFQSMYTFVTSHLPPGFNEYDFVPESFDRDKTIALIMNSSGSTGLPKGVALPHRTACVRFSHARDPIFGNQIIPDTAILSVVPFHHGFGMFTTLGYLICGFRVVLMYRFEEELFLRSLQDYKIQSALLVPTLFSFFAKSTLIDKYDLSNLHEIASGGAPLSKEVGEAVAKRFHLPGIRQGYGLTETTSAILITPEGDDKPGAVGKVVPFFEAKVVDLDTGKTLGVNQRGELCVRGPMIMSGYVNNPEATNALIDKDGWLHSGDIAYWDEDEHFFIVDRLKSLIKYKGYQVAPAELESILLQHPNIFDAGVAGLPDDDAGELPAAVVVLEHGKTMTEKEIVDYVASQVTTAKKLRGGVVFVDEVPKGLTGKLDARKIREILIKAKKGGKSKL
Outline: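 Purified P. pyralis luciferase at 10 nM in 50 mM Tris Acetate (final), luminescence read within 5 minutes of enzyme addition to compounds. Activity normalised to PTC124 versus DMSO; concentration-response curves classed by r2, magnitude and activity.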

[2] = S16 Schwann cell viability assay (CellTiter-Glo assay) (AID 624031);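 note: native untransfected S16 rat Schwann cells; cellular ATP luminescence as a viability measure; nearly all actives have a fitted effect of over 70% in size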
Outline: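 Rat S16 Schwann cells without reporter constructs received compound or DMSO for 24 h at 37 °C under 5% CO2. Cellular ATP was then quantified by CellTiter-Glo luminescence, with vehicle wells defined as 0% activity and cell-free wells as reference.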

[3] = S16 Schwann cell PMP22 intronic element firefly luciferase assay (AID 624032); note: nearly all actives have a fitted effect of over 30% in size
Outline: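 Rat S16 Schwann cells stably carrying firefly luciferase driven by a PMP22 intronic element, in 10% FBS, treated 24 h at 37 C. ONE-Glo luminescence normalized to PTC124 control and DMSO (0%); curves classed by r2, magnitude and activity.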

[4] = S16 Schwann cell PMP22 intronic element beta-lactamase assay (AID 624044; calls by dose curve; note: nearly all actives have a fitted effect of over 15% in size)
Outline: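 Beta-lactamase reporter under a PMP22 intronic regulatory element in stable S16 rat Schwann cells; 24 h compound exposure. 460 nm blue signal normalized between DMSO (0%) and potassium clavulanate, with 535 nm FRET tracking viability; curves classed by r2 and response.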

[5] = tested on: AA1029; assay: qHTS profiling for inhibitors of Plasmodium falciparum proliferation (AID 504749); note: nearly all actives have a fitted effect of over 60% in size; conditions: P. falciparum in erythrocytes, SYBR Green DNA, 72 h; series mostly up to 28.7 µM
Outline: (§1)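 SYBR Green fluorescence (ex 485 nm, em 535 nm) reports parasite DNA after 72 h compound exposure of infected red cells at 0.3% parasitemia, 2.5% hematocrit; signal normalized to 0.29 uM artemisinin and vehicle wells.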

[6] = tested on: CP211; assay: as above; conditions: P. falciparum in erythrocytes, SYBR Green DNA, 72 h; series mostly up to 28.7 µM
Outline: as §1

[7] = tested on: CP217; assay: as above; conditions: P. falciparum in erythrocytes, SYBR Green DNA, 72 h; series mostly up to 28.7 µM
Outline: as §1

[8] = tested on: CP260; assay: as above; conditions: P. falciparum in erythrocytes, SYBR Green DNA, 72 h; series mostly up to 28.7 µM
Outline: as §1

[9] = tested on: CP266; assay: as above; conditions: P. falciparum in erythrocytes, SYBR Green DNA, 72 h; series mostly up to 28.7 µM
Outline: as §1

[10] = tested on: CP286; assay: as above; conditions: P. falciparum in erythrocytes, SYBR Green DNA, 72 h; series mostly up to 28.7 µM
Outline: as §1

[11] = tested on: CP297; assay: as above; conditions: P. falciparum in erythrocytes, SYBR Green DNA, 72 h; series mostly up to 28.7 µM
Outline: as §1

[12] = tested on: CP315; assay: as above; conditions: P. falciparum in erythrocytes, SYBR Green DNA, 72 h; series mostly up to 28.7 µM
Outline: as §1

[13] = tested on: DIV14; assay: as above; conditions: P. falciparum in erythrocytes, SYBR Green DNA, 72 h; series mostly up to 28.7 µM
Outline: as §1

[14] = tested on: DIV17; assay: as above; conditions: P. falciparum in erythrocytes, SYBR Green DNA, 72 h; series mostly up to 28.7 µM
Outline: as §1

[15] = tested on: FAB9; assay: as above; conditions: P. falciparum in erythrocytes, SYBR Green DNA, 72 h; series mostly up to 28.7 µM
Outline: as §1

[16] = tested on: ICS; assay: as above; conditions: P. falciparum in erythrocytes, SYBR Green DNA, 72 h; series mostly up to 28.7 µM
Outline: as §1

[17] = tested on: JCK; assay: as above; conditions: P. falciparum in erythrocytes, SYBR Green DNA, 72 h; series mostly up to 28.7 µM
Outline: as §1

[18] = tested on: N140; assay: as above; conditions: P. falciparum in erythrocytes, SYBR Green DNA, 72 h; series mostly up to 28.7 µM
Outline: as §1

[19] = tested on: PC15; assay: as above; conditions: P. falciparum in erythrocytes, SYBR Green DNA, 72 h; series mostly up to 28.7 µM
Outline: as §1

[20] = tested on: TAB165; assay: as above; conditions: P. falciparum in erythrocytes, SYBR Green DNA, 72 h; series mostly up to 28.7 µM
Outline: as §1

Measured: Potency

CN=C(N)NCCCC(N)C(=O)O (stereo not given)
inactive: all assays above
